The source of these data is PubChem BioAssay (EPA / NIEHS).

The nature of assay [1]: CCTE_Shafer_MEA_dev_AB: CCTE's Alamar Blue Assay for Cytotoxicity in the Neural Network Formation Assay, Shafer Lab (AID 2284083; active = hit-call score of the fitted dose curve at least 0.9, where 1 is the maximum;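 also: resazurin reduction fluorescence as viability of cultured neurons; twelve days of exposure from plating with re-dosing on DIV 5 and 9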). In a few lines:
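Cytotoxicity companion to the developmental MEA: primary rat cortical neurons, 12-day exposure starting day 0, compound refreshed DIV 5 and 9; resazurin fluorescence, fitted against DMSO vehicle.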

The nature of assay [2]: CCTE_Shafer_MEA_dev_mutual_information_norm: CCTE's Neural Network Formation Assay for Mutual Information Normalization, Shafer Lab (AID 2284091).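 As to AC50: mutual information between electrodes summarised as area under curve across four recording days; potency is for a decrease in mutual information relative to DMSO.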 In a few lines:
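Exposure of primary rat cortical neurons began at plating and ran to DIV 12, with full media and treatment renewal after DIV 5 and 9 recordings. Mutual information AUC (DIV 5–12) was analysed for loss versus DMSO.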

Assay [3] is described as follows: CCTE_Shafer_MEA_dev_correlation_coefficient_mean: CCTE's Neural Network Formation Assay for Mean Correlation Coefficient, Shafer Lab (AID 2284093).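 As to AC50: well mean pairwise spike train correlation integrated as AUC over recording days 5 to 12; potency fitted for loss of correlation relative to DMSO vehicle wells.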 In a few lines: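 Extracellular firing from rat cortical networks on 48-well MEAs, DMSO-referenced, negative fitting direction. Compound present from plating to DIV12; mean pairwise correlation per well integrated over DIV5–12 recordings by trapezoidal AUC.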

Assay [4] can be described thus: UKN2_HCS_IMR90_neural_migration: University of Konstanz (UKN) Leist Lab Neural Crest Cell Migration Assay in human induced IMR90 Pluripotent Stem Cells (UKN2) (AID 2284204). The following applies: actives raise or lower the signal. In a few lines:
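Using a 96-well stopper format with PLO/laminin/fibronectin coating, neural crest cells from iPSC migrate in cytokine-supplemented N2-S medium; after 24 h, chemicals are applied for a further 24 h, then cells are imaged after dye staining.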

Assay [5] in a line: IUF_NPC1b_proliferation_BrdU_72hr: Leibniz Research Institute for Environmental Medicine (IUF) 72-hour Neural Progenitor Cell Bromodeoxyuridine (BrdU) Proliferation Assay (NPC1b) (AID 2284207). In a few lines:
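Neural progenitor spheres of human fetal origin are treated for three days; BrdU added for the last 16 h is quantified by luminescence ELISA, with DMSO as baseline and EGF/FGF omission as positive control.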

Assay [6] in a line: IUF_NPC1a_proliferation_area_72hr: Leibniz Research Institute for Environmental Medicine (IUF) 72-hour Neural Progenitor Cell Proliferation Area Assay (NPC1a) (AID 2284208). In a few lines: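 hNPC spheres (human fetal cortex, GW 16-19), one per poly-Hema U-bottom well; EGF+FGF medium; dosed day 0, no re-dosing; 72 h, 37C, 5% CO2; phase-contrast sphere area; DMSO = baseline; minus-GF = positive ctrl.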

The nature of assay [7]: IUF_NPC1_viability_72hr: Viability Assessment at 72 hours in the Leibniz Research Institute for Environmental Medicine (IUF) Neural Progenitor Cell Proliferation Assay (NPC1) (AID 2284209). In a few lines:
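Three-day continuous exposure of human neural progenitor spheres under EGF/FGF-driven proliferation; cell viability scored by alamar blue signal versus DMSO.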

A short description of assay [8]: CCTE_Mundy_HCI_Cortical_Synap_Neur_Matur_NeuriteSpotCountPerNeuriteLength: CCTE's Synaptogenesis and Neurite Maturation Assay in rat cortical cells for Neurite Spot Count per Neurite Length, Mundy Lab (AID 2284210). In a few lines:
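Neurite-associated synapse density (synaptophysin puncta per unit neurite length) is measured by fluorescence high-content imaging in rat cortical cultures treated from DIV 7 and fixed at DIV 12, with DMSO as negative control.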

A short description of assay [9]: CCTE_Mundy_HCI_Cortical_Synap_Neur_Matur_BPCount: CCTE's Synaptogenesis and Neurite Maturation Assay in rat cortical cells for Branch Point Count, Mundy Lab (AID 2284211). In a few lines:
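In this multiplexed morphology assay, cortical cells from rat receive chemicals at DIV 7 and are fixed at DIV 12, then immunostained and imaged; branch points are counted, with DMSO as baseline.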

The nature of assay [10]: CCTE_Mundy_HCI_Cortical_NOG_NeuriteCount: CCTE's Neurite Outgrowth Assay in rat cortical cells for Neurite Count, Mundy Lab (AID 2284212).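 Also: cells fixed about two days after chemical exposure began.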 In a few lines:
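Rat cortical primary cells; compound added 2 h post-plating, 1/10 dilution of working solution. Anti-betaIII-tubulin/AF488 ICC; ArrayScan neurite count vs DMSO.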

Assay [11] is described as follows: CCTE_Mundy_HCI_Cortical_NOG_NeuriteLength: CCTE's Neurite Outgrowth Assay in rat cortical cells for Neurite Length, Mundy Lab (AID 2284213).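 As to AC50: neurites imaged about 48 to 50 h after chemical exposure began.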 In a few lines: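 First, rat primary cortical cells were plated and, 2 h later, given test chemical as a 1/10 dilution. Finally, βIII-tubulin immunostaining enabled automated imaging of neurite length.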
Assay [12] is described as follows: CCTE_Mundy_HCI_Cortical_Synap_Neur_Matur_NeuriteLength: CCTE's Synaptogenesis and Neurite Maturation Assay in rat cortical cells for Neurite Length, Mundy Lab (AID 2284214). In a few lines:
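DMSO-normalised neurite length, from high-content imaging of anti-MAP2-stained rat cortical cells fixed at DIV 12. Glia were suppressed with AraC (DIV 5) before chemical exposure from DIV 7.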

Assay [13] can be described thus: CCTE_Mundy_HCI_Cortical_Synap_Neur_Matur_NeuriteSpotCountPerNeuron: CCTE's Synaptogenesis and Neurite Maturation Assay in rat cortical cells for Neurite Spot Count per Neuron Count, Mundy Lab (AID 2284215). In a few lines:
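Read-out: neurite-associated synaptophysin puncta per neuron, imaged by high-content analysis after MAP2, synaptophysin and Hoechst staining. Rat primary cortical cultures, dosed DIV 7 through DIV 12; DMSO served as baseline.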

Assay [14] can be described thus: CCTE_Mundy_HCI_Cortical_Synap_Neur_Matur_SynapseCount: CCTE's Synaptogenesis and Neurite Maturation Assay in rat cortical cells for Synapse Count, Mundy Lab (AID 2284218). In a few lines: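 Endpoint: synapses/neuron by HCI (synaptophysin puncta on MAP2-labelled neurites, Hoechst nuclei). Rat primary cortical cells, AraC DIV 5, dosed DIV 7, fixed DIV 12; DMSO negative control.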

The nature of assay [15]: CCTE_Shafer_MEA_acute_LDH: CCTE's Lactate Dehydrogenase Assay for Cytotoxicity in the Neural Acute Assay, Shafer Lab (AID 2284086; active = hit-call score of the fitted dose curve at least 0.9, where 1 is the maximum;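 also: active means LDH release rises above DMSO vehicle level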). In a few lines:
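Cytotoxicity readout: spectrophotometric LDH activity in supernatant of rat primary cortical neurons, post-plating day 13 or 15, sampled after 40 min compound exposure; signal gain relative to DMSO baseline.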

Assay [16] is described as follows: TAMU_PeakParms_SingleDonor1434_Chronotropy: Texas A&M University (TAMU) 1.5-hr Human Induced Pluripotent Stem Cell (iPSC)-derived Cardiomyocytes Calcium (Ca+2) Flux Assay for Cardiotoxicity: Chronotropy (changes in peak frequency) (AID 2284217). The following applies: actives raise or lower the signal. In a few lines:
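Using fluorescent Ca2+ flux, average beats per second are measured in human iPSC-derived cardiomyocytes treated 90 min (0.5% DMSO vehicle, 0.2–100 uM). Non-beating data points are removed; activity is modeled in both directions relative to DMSO controls.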

Structures are written as SMILES. Several values for one entry are separate records, joined by “and”; a condition that tells them apart may be missing. Equal entries are not always repeated. Records with an inconclusive call do not appear. Where a structure was tested more than once in an assay, its records may differ in their call. Activity calls are given as the source filed them. The calls were made as follows, unless noted: active = hit-call score of the fitted dose curve at least 0.9, where 1 is the maximum; inactive = score below 0.9.

Turning to `CCOP(=S)(OCC)SCSCC`, the AC50 was 68.9 µM (active) in assay [1]; 4.04 µM (active) in assay [2]; 74.5 µM (active) and 13 µM (active) in assay [3]; 0.761 µM (active) in [5]; 50 µM (active) and 67.2 µM (active) in assay [8]; 80.7 µM (active) and 50 µM (active) in assay [9]. Further, the AC50 was 78.1 µM (active) and 70.2 µM (active) in assay [12]; 50 µM (active) in assay [13]; 50 µM (active) and 67.7 µM (active) in [14]. The outcome in assay [1], in assay [2], in assay [4], in assay [6], in assay [7] and in [10] was inactive. For the same compound, the result in [11] was inactive.

On to `CCOc1ccc(C(C)(C)COCc2cccc(Oc3ccccc3)c2)cc1`, for which the AC50 was 1.98 µM (active) in assay [1]; 3.09 µM (active) in assay [2]; 10 µM (active) in [3]; 1.92 µM (active) in assay [5]; 23.7 µM (active) in [8]; 26.8 µM (active) in assay [9]. Also, the half-maximal activity concentration (AC50) was 21.9 µM (active) in [10], 3.81 µM (active) in [12], 11.9 µM (active) in assay [13] and 15 µM (active) in assay [14]. Moreover, the call in [6], in assay [7] and in assay [11] was inactive.

In the case of `CC(Cl)(Cl)C(=O)O`, the result in assay [15] was inactive.

Take `O=P(Oc1ccccc1)(Oc1ccccc1)Oc1ccccc1`: the compound was called inactive in [1], in assay [2], in assay [3], in [5], in assay [6] and in assay [7]. Also, the outcome in assay [16] was inactive.

Turning to `O=C(O)C=CC(F)(C(F)(F)F)C(F)(F)F`, the outcome in [2] and in assay [3] was inactive.

In the case of `O=C(O)C(F)(F)OC(F)(F)C(F)(F)OC(F)(F)C(=O)O`, the result in assay [2] and in assay [3] was inactive.

Take `CC(C)(C)c1ccccc1OP(=O)(Oc1ccccc1)Oc1ccccc1`: the AC50 in assay [1] is 15 µM (active); in assay [3] it was 24.4 µM (active); in [9], 2.98 µM (active); in assay [10], 19 µM (active); in [11], 21.6 µM (active); in assay [12], 1.6 µM (active). Also, the values for the AC50 in assay [13], in assay [16] and in [14] were 2.07 µM (active), 32 µM (active) and 2.69 µM (active), respectively. Besides, the compound was called inactive in [1], in assay [15], in assay [2], in assay [3], in assay [5] and in assay [6]. Also, the outcome in [7] and in [8] was inactive.

On to `C=CC(=O)OCC(F)(F)C(F)F`, for which the AC50 was 20.7 µM (active) in assay [1], 5.12 µM (active) in [2] and 11.3 µM (active) in [3].

With `O=S(=O)(c1ccc(O)cc1)c1ccc(O)cc1`, the outcome in assay [1], in [2] and in [3] was inactive.

Take `OCC(F)(F)OC(F)(F)C(F)(F)OC(F)(F)C(F)(F)OC(F)(F)CO`: the compound was classed as inactive in [1], in assay [2] and in assay [3].

Take `OCC(F)(F)OC(F)(F)C(F)(F)OC(F)(F)CO`: the call in assay [2] and in assay [3] was inactive.

In the case of `CO/N=C(/C(=O)OC)c1ccccc1COc1ccccc1C`, the AC50 was 1.15 µM (active) in assay [1]; 0.454 µM (active) in assay [2]; 0.765 µM (active) in [3]; 23.8 µM (active) in [5]; 31.6 µM (active) in [6]; 3.36 µM (active) in [8]. The AC50 in assay [9] is 5.13 µM (active); in assay [10], 19.1 µM (active); in assay [11], 14.5 µM (active); in assay [12], 6.23 µM (active); in assay [13], 3.31 µM (active); in [14], 3.28 µM (active). For the same compound, the call in [4] and in [7] was inactive.

As for `[N-]=[N+]=[N-]`, in assay [15], the compound was called inactive.

Turning to `c1cc2c3c(cccc3c1)CC2`, the compound was called inactive in assay [1], in assay [2] and in assay [3]. In addition, in assay [16], the AC50 is 32.2 µM (active).

As to `ClC(Cl)(Cl)c1ccccc1`, in assay [15], the outcome was inactive.
